About 1,900 (0.47%) of roughly 400,000 compounds were called active. Not shown: some 14% with an inconclusive outcome. The call rests on the fitted dose curve; in most records, active means well fitted cell-killing curve with a large enough effect; inconclusive means small, poorly fitted or top-dose-only effect, or effect the other way; inactive means no such curve, though single readings can be large or run the other way. The entries come from a sample that favours actives as a whole. Where a call stands in place of a potency, no number is given.
Potency means the concentration at half of the fitted maximal effect.

A short description of this test: Viability Counterscreen for Primary qHTS for Inhibitors of ATXN expression. Further: nearly all actives have a fitted effect of over 40% in size. The note with it: S2 cells (HEK-293 line with an ATXN2-luciferase reporter) viability, CellTiter-Fluor protease fluorescence, 24 h; series mostly up to 56.7 µM. An excerpt: Spinocerebellar ataxia type 2 (SCA2) is a multisystem neurodegenerative disease caused by a dominantly-acting mutation leading to expansion of a polyQ domain in the ataxin-2 protein (ATXN2). SCA2 patients develop progressive ataxia and later lose function in other neuronal systems. Prominent parkinsonian signs develop in some patients. Similar to many neurodegenerative disorders, no symptomatic or disease-modifying treatments are known.
The primary objective of the proposed research is to identify compounds inhibiting ATXN2 expression and to test them for efficacy in SCA2 mouse models. To this end, we have developed a cell-based assay paired with an in vivo mouse model using identical luciferase expression constructs. This approach takes advantage of an ATXN2-luciferase transgene, with the luciferase gene flanked by the upstream and downstream portions of the ATXN2 gene. This primary assay was tested against the NIH Molecular Libraries Small Molecule Repository (MLSMR).
NIH Chemical Genomics Center [NCGC]
NIH Molecular Libraries Probe Centers Network [MLPCN]
Assay Submitter (PI): Daniel Scoles, University of Utah
PROTOCOL TABLE (as described by Inglese J, Shamu CE and Guy RK. 2007)
SEQUENCE No. (e.g., 1, 2, 3, etc.); […] (e.g., Cells, Incubation, Reagent, etc.); VALUE; DESCRIPTION.
1; Cells; 4 uL; white, solid bottom, 1536-well Greiner assay plate.
2; Incubation; 2 hr; 37 degree C in 5% humidified CO2.
3; Compounds; 23 nL; Kalypsis pintool (Wako USA) equipped with a 1536-well pin head.
4; Incubation; 24 hr; 37 degree C in 5% humidified CO2.
5; Reagent; 1 uL; Gly-Phe-7-Amino-4-trifluoromethylcoumarin.
6; Incubation; 30 min; 37 degree C in 5% humidified CO2.
7; Detection; Fluorescence; ViewLux plate reader (PerkinElmer).
8; Reagent; 3 uL; SteadyGlo luciferase solution (Promega).
9; Incubation; 5 min; room temperature.
10; Detection; Luminescence; ViewLux plate reader (PerkinElmer).
NOTES (numbers refer to Sequence numbers above)
1. S2 cells expressing ATXN2-luciferase reporter were suspended in phenol-red free DMEM and dispensed in assay plates using a Multidrop Combi dispenser (Thermo Fisher Scientific).
2. Assay plates were incubated. Evaporation was prevented by covering assay plates with metal lids containing holes to allow gas diffusion.
3. […] Vehicle-only plates, with DMSO being pin-transferred to columns 5-48, were inserted uniformly at the beginning and the end of each library to monitor and record any shifts in assay performance.
5. 125 uM Gly-Phe-7-Amino-4-trifluoromethylcoumarin (MP Biomedicals) working concentration was used at a final concentration of 25 uM.
7. To assess cell viability; the assay plates were read using the ViewLux high-throughput CCD imager (PerkinElmer), wherein single end-point fluorescence measurement was acquired (excitation 405/10; emission 540/25 nm).
8. Detection reagent SteadyGlo Luciferase (Promega) was added to the assay plate.
10. Luminescence is then measured on the ViewLux imager equipped with a clear emission filter using a 2 sec exposure. All screening operations were performed on a fully integrated robotic system (Kalypsys) containing one RX-130 and two RX-90 anthropomorphic robotic arms (Staubli).
Inglese J, Shamu CE and Guy RK, Reporting data from high throughput screening of small molecule libraries, Nature Chemical Biology, 2007, 3(8): 438-441. doi.org/10.1038/nchembio0807-438.
On the technique in general: A counterscreen serves to expose hits that act by an unwanted route or on another target.
With `COc1ccccc1C(=O)N[C@@H]1c2ccccc2C2(CCN(Cc3nc(C(C)C)cs3)CC2)[C@H]1O`, the Potency is 35.5 µM (active).

As to `C[C@]12CC[C@H](O)C[C@@H]1CC[C@H]1[C@H]2CC[C@]2(C)C(=O)CC[C@@H]12`, the Potency result is “inactive”.

`CCOC(=O)c1c(-c2ccccc2)oc2ccc(OC(=O)N(C)C)cc12`: the Potency entry was “inactive”.

Regarding `CCN1C[C@@]2(COC)CC[C@H](OC)[C@]34[C@@H]1[C@]1(OCO[C@@]15C[C@@H](OC)C1C[C@H]3[C@H]5[C@@H]1OC)[C@H](O)[C@@H]24`, the Potency result was “inactive”.

As to `CC1N=C(N)OC1c1ccccc1` (stereo not given), the Potency result is “inactive”.

With `CN1[C@@H]2CC[C@H]1CC(OC(=O)c1cc(Cl)cc(Cl)c1)C2` (stereo not given in full), the Potency result was “inactive”.

`CC(Cc1ccccc1)NC=O` (stereo not given): the Potency result was “inactive”.

On to `O=C(CSc1ccccc1)Nc1ccc(C(=O)Nc2cccc(O)c2)cc1`, for which the Potency entry was “inactive”.

For the compound `Cc1cc(-c2ccc(N)c(C)c2)ccc1N`, the Potency result was “inactive”.

Take `CC(=O)NC(=O)NC(C)Cc1ccccc1` (stereo not given): the Potency result was “inactive”.

With `Clc1ccc([C@@H]2C[C@H]3CC[C@@H]2N3)cn1`, the Potency entry is “inactive”.

With `CCOC(=O)c1c(C)c(C(=O)N2CCC3(CC2)OCCO3)c(C)n1CC`, the Potency entry is “inactive”.

Take `O=c1[nH]c2ccccc2n1C1CCN(C(c2ccccc2)c2nnnn2Cc2ccccc2)CC1` (stereo not given): the Potency was 7.08 µM (active).

`O=C(Cn1c(=O)n(CC2CS2)c2ccccc21)N1CCCCC1` (stereo not given): the Potency result was “inactive”.

Regarding `C[C@H]1CC[C@@]2(NC1)O[C@@H]1C[C@H]3[C@@H]4CC=C5C[C@@H](O)CC[C@]5(C)[C@@H]4CC[C@]3(C)[C@@H]1[C@@H]2C`, the Potency entry was “inactive”.

Consider `NCC(O)c1ccc(O)cc1` (stereo not given), for which the Potency entry is “inactive”.

As for `Cc1nnc(NC(=O)c2cccn(Cc3cccc(F)c3)c2=O)s1`, the Potency entry is “inactive”.

Consider `CCOC(=O)[C@]12Cc3ccccc3[C@H]1N(C1CCCCC1)C(=O)c1cc(OC)ccc12`, for which the Potency was 10 µM (active).

On to `CCOC(=O)[C@]12Cc3cc(OC)ccc3[C@H]1N(C(C)C)C(=O)c1ccccc12`, for which the Potency is 11.2 µM (active).

Consider `COC(=O)C1=C(c2ccc(F)cc2OCc2ccccc2)C[C@@H]2CC[C@H]1N2C(=O)NCc1ccc2[nH]ccc2c1`, for which the Potency entry was “inactive”.

On to `CCN1C[C@]2(C)CC[C@H](O)[C@@]34[C@@H]5CC6[C@@H](OC)C[C@@](O)([C@@H]5[C@@H]6O)[C@H](C[C@@H]23)[C@H]14`, for which the Potency entry was “inactive”.

For `COC(=O)C1=C(c2ccc(Cl)c(C(F)(F)F)c2)C[C@@H]2CC[C@H]1N2C(=O)NC1CC1`, the Potency result is “inactive”.

With `Oc1ccc2c3c1OC1[C@H](O)CC[C@@]4(O)[C@@H](C2)N(CC2CC2)CC[C@]314` (stereo not given in full), the Potency entry was “inactive”.

Take `CC[C@H]1CN2CCc3cc(OC)c(OC)cc3[C@@H]2C[C@@H]1C[C@H]1NCCc2cc(OC)c(OC)cc21`: the Potency was 39.8 µM (active).

Regarding `C[C@]12CC[C@@H]3C(=CCc4cc(O)ccc43)[C@@H]1CCC2=O`, the Potency result is “inactive”.
